Structures are written as SMILES. Out of some 69,000 compounds screened, about 8,600 (12%) showed an effect of 50% or more. The sample holds strong results, similar compounds and a random draw of the others, so the mix is not that of the screen.

The subject of the assay is Plasmodium berghei. The assay is described as follows: Screen against P. berghei liver stage (PbLuc), transformed with Luciferase, at 10uM. It is filed as functional, HepG2. Particulars: tested at 10 uM.
Take `NC(=O)Cn1cc(NC(=O)N2CCN(c3ccccc3)CC2)cn1`: the INHIBITION was found to be -65.7%.

As to `COc1ccccc1C(O)CNC(=O)NCc1csc(C)n1` (stereo unspecified), the INHIBITION amounted to 13.3%.

As for `Cc1nc(CNC(=O)N2CCCC(c3ncc[nH]3)C2)sc1C` (stereo unspecified), the INHIBITION is listed as 23.5%. On to `COc1ccc(F)cc1S(=O)(=O)N1CCN(CCn2ccnc2)CC1`, for which the INHIBITION is 18.2%. Under `C[C@H]1C[C@H]2CN(Cc3ccccn3)CC[C@@H]2O1` stands 46.2%; under `COc1ccccc1C1(CNc2cn[nH]c(=O)c2Cl)CCOCC1`, -9.69%. Under `COCc1cn(C2CCN(CCC(C)c3ccccc3)CC2)nn1` (stereo unspecified) stands 55.7%; under `O=C(C1CCN(Cc2nc(-c3ccco3)no2)CC1)N1CCCC1`, 25.1%; under `CC(=O)N1CCC(c2ccnc(Nc3cncnc3)n2)C1` (stereo unspecified), 42.6%. Under `CC(=O)N1CCC2(CCCN(S(=O)(=O)c3ccccc3)C2)C1` (stereo unspecified) stands -60.3%. On to `O=C(Cc1ccc2c(c1)CCCC2)N[C@@H]1CC[C@@H](n2ccnc2)[C@@H]1O`, for which the INHIBITION was found to be 64.9%. Under `O=C(c1csc(-c2ccccn2)n1)N1CCCC1Cn1cccn1` (stereo unspecified) stands 38.8%. For `CN(C)CCN1CCC2(CCN(C(=O)c3ccc(F)cc3)CC2)C1=O`, the INHIBITION is 56.6%. Under `CC(C)n1cnnc1CN(C)C(=O)c1ccc[nH]1` stands -5.19%. As for `O=C([C@@H]1CCCN1c1nccc(Nc2ccccc2)n1)N1CCCCC1`, the INHIBITION was determined as 78.7%.

For `O=C(CSC1CCCC1)N1CCN(C(=O)C2CC2c2ccccc2)CC1` (stereo unspecified), the INHIBITION is given as 46.4%. Under `CCSc1ccc(NC(=O)N2CCCC2c2ccncc2)cn1` (stereo unspecified) stands 35.2%; under `Cc1ccc(-c2ccnc(N3CCC4(CCO4)CC3)n2)c(C)n1`, 36.5%. For the compound `CCN1CCN(C(=O)c2nc(C)n(-c3ccccc3Cl)n2)CC1`, the INHIBITION was found to be 50.4%. Under `COCCN1CCc2cc(C(=O)O)c(-c3ccoc3)nc2CC1` stands 42.7%; under `COc1cccc(CNc2cc(CO)ccc2Cl)c1`, 42.6%. As for `CN(C)Cc1cnc(C2CCN(C(=O)c3cccc(Cl)c3)C2)[nH]1` (stereo unspecified), the INHIBITION was 12.375%.

`CN(Cc1cncnc1)Cc1cn2c(n1)CN(C1CCOC1)CC2` (stereo unspecified): the INHIBITION was 1.28%.

Take `CCOCCCNC(=O)c1nn(CC)cc1Br`: the INHIBITION stood at 1.86%. Under `COc1cc2nc(C)n(CC(=O)NCCO)c(=O)c2cc1OC` stands 4.82%; under `Cc1ccc(CN2CC[C@@]3(O)CCN(S(=O)(=O)N(C)C)C[C@H]3C2)cc1C`, -4.95%; under `COCC(=O)N1CCN(C)C(=O)C(Cc2ccc(-c3cccs3)cc2)C1` (stereo unspecified), 6.26%.

`COCC(O)CN(C)C(=O)NCc1ccc(S(C)(=O)=O)cc1` (stereo unspecified): the INHIBITION came to 29.4%.

`NC(=O)c1ccc(C(=O)N2CCCCC2Cn2cccn2)s1` (stereo unspecified): the INHIBITION is listed as 53.9%. For the compound `CC(=O)Nc1nc(C2CCN(C(=O)c3ccncc3)CC2)cs1`, the INHIBITION is -9.27%. Under `O=C(c1cnccn1)N1CCc2c(COCC3CC3)cncc2C1` stands 39.2%. For `CCCN(CCOC)C(=O)c1cc(Cn2c(C)nc3ccccc32)[nH]n1`, the INHIBITION was found to be 65.7%. Under `CC1N(c2cnn(C)c2)C(=O)COC12CCN(Cc1ccco1)CC2` (stereo unspecified) stands 16.6%; under `O=C(CCn1cccn1)N1CC[C@@H](c2ccc3ccccc3c2)[C@H](O)C1`, -28.9%; under `O=C(Nc1nc2c(s1)CNCC2)C1CC1`, 52.7%.

Turning to `CC(=O)N1CCC2(CC1)CN(C)CC[C@H]2C(F)(F)F`, the INHIBITION was -22.1%.

For the compound `O=C(NCCCF)N1CCC(n2ccc(C(F)(F)F)n2)CC1`, the INHIBITION was 36.3%. For the compound `CN(C)CC(=O)N1C[C@H]2CCC[C@@]2(COc2ccccn2)C1`, the INHIBITION is 52.9%.

Turning to `Cc1cn[nH]c1C1COCCN1Cc1cscn1` (stereo unspecified), the INHIBITION is 25.85%. In the case of `COCCN(CCOC)C(=O)NC1CCCCC1`, the INHIBITION stood at 50.8%. Turning to `CC(C)Nc1nc(N2CCOCC2)nc2c1CN(Cc1ccoc1)CC2`, the INHIBITION came out at 55.2%.

Consider `COc1cccc(OCC2CCCN(C(C)=O)C2)c1` (stereo unspecified), for which the INHIBITION is on record as -20.9%. Take `CCc1nc(Cn2nc(COC)oc2=O)cs1`: the INHIBITION is reported as 49.9%. Under `CC(C)N1CCC(Cc2cncc(-c3ccccc3C(=O)O)n2)CC1` stands 38.7%. Under `O=C(c1ccc(-c2cn[nH]c2)nc1)N1CCC(N2CCOCC2)CC1` stands 10.1%.

Take `COc1ccccc1OCCNCc1c(C(C)C)nn(C)c1N(C)C`: the INHIBITION is 31.3%.

`COCCN(Cc1nccs1)c1nc2c(s1)c(C)nn2C`: the INHIBITION was 22%. Under `O=C(CCN1CCCO1)N1CC[C@@H](c2ccc3ccccc3c2)[C@H](O)C1` stands 8.74%. Under `OCC1CCCCN1Cc1cc(O)c2cccc(F)c2n1` (stereo unspecified) stands 27.6%. On to `CC(NC(=O)N(C)C1CC1)c1ccc(Oc2cccnc2)c(F)c1` (stereo unspecified), for which the INHIBITION worked out at 37.4%. Under `O=C(c1ccc2cc[nH]c2c1)N1CCC(Nc2cccnn2)CC1` stands 11.4%; under `CCN(C(=O)NCc1ccc(C)cc1OC)C(C)c1cccnc1` (stereo unspecified), 29.8%; under `CC(C)N(C(=O)Cn1cc(Cl)cn1)c1ccccc1`, 21.8%. Under `Cc1cccc(N2CCC3(CCCC(=O)N3)CC2)n1` stands -77.4%; under `CN(C)C(C)(C)CNCc1c[nH]nc1-c1cc2ccccc2o1`, 36.9%; under `Fc1ccccc1CN(CCCn1ccnc1)CC1CCOC1` (stereo unspecified), 1.62%.

The values are drawn from ChEMBL document CHEMBL4513216, “Probing the Open Global Health Chemical Diversity Library for Multistage-Active Starting Points for Next-Generation Antimalarials” (ACS Infect Dis, 2020).
